Laboratory results taken from PubChem BioAssay (Tox21).
Inconclusive results are not listed. A call without a number means that no potency is given here. Some structures have more than one record in an assay (separate samples or runs), and their calls can disagree. Activity calls are given as the source filed them. Unless noted, calls come from the whole dose curve; as a rule, active = well fitted curve in the direction sought with a large enough effect in the repeat runs; inconclusive = weak or mixed curves; inactive = no such curve, though single readings can be large; an effect the other way counts as inactive or inconclusive.

Legend:
[1] = qHTS assay to identify small molecule antagonists of the estrogen receptor alpha (ER-alpha) signaling pathway using the BG1 cell line in the presence of 0.1 nM 17-beta-estradiol - cell viability counter screen (AID 1259241); note: nearly all actives have a fitted effect of over 40% in size; note: potency is the fitted concentration of half-maximal effect
Summary of the method: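 In this screen, hormone-deprived VM7Luc4E2 cells were seeded at 4,000 per well, dosed with compound and 0.1 nM estradiol final, and incubated 22 hr at 37C and 5% CO2; fluorogenic live-cell protease signal reported viability.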

[2] = qHTS assay to identify small molecule antagonists of the androgen receptor (AR) signaling pathway using the MDA cell line in the presence of 0.5 nM R1881 - cell viability counter screen (AID 1259242); note: nearly all actives have a fitted effect of over 45% in size; note: potency is the fitted concentration of half-maximal effect
Summary of the method: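 Steps: plate MDA-kb2 cells, rest 5 hr at 37C without CO2; pin in compounds in DMSO; add R1881 to 0.5 nM final; incubate 16 hr; add CellTiter-Fluor, 30 min; read fluorescence.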

[3] = molecular target: Androgen receptor (Homo sapiens) (UniProt P10275); assay: qHTS assay to identify small molecule antagonists of the androgen receptor (AR) signaling pathway using the MDA cell line in the presence of 0.5 nM R1881 (AID 1259243); note: nearly all actives have a fitted effect of over 50% in size; note: potency is the fitted concentration of half-maximal effect
Summary of the method: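 Stably transfected MDA-kb2 cells express luciferase from an MMTV promoter bearing both AR and GR response elements. Compounds plus 0.5 nM R1881 (final) were incubated 16 hr at 37C without CO2, then luminescence measured.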

[4] = qHTS assay to identify small molecule HDAC inhibitors (AID 1259364); note: potency is the fitted concentration of half-maximal effect;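 note: wild-type HCT-116 cells with endogenous class I/II HDAC activity; nearly all actives have a fitted effect of over 45% in size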
Summary of the method: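 Cells (HCT-116, wild type) are seeded at 1,500 per well, incubated overnight, treated with compound in DMSO for 2 hr, then developed with HDAC-Glo I/II reagent for 30 min at room temperature.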

[5] = qHTS assay to identify small molecule HDAC inhibitors - cell viability counter screen (AID 1259365); note: nearly all actives have a fitted effect of over 50% in size; note: potency is the fitted concentration of half-maximal effect
Summary of the method: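 Measured quantity is CellTiter-Glo luminescence from wild-type HCT-116 cells after compound incubation of 2hr at 37C, 5% CO2; reagent developed 30min at room temperature.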

[6] = qHTS assay to identify small molecule agonists of the sonic hedgehog signaling (Shh) pathway - cell viability counter screen (AID 1259366); note: nearly all actives have a fitted effect of over 50% in size; note: potency is the fitted concentration of half-maximal effect
Summary of the method: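 In quantitative high-throughput format, 3T3 Gli1-Luc cells were exposed to compounds for 24hr and multiplexed for viability using CellTiter-Fluor, incubated 1hr at 37C before the fluorescence read.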

[7] = qHTS assay to identify small molecule antagonists of the sonic hedgehog signaling (Shh) pathway - cell viability counter screen (AID 1259367); note: nearly all actives have a fitted effect of over 55% in size; note: potency is the fitted concentration of half-maximal effect
Summary of the method: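 Viability was read by CellTiter-Fluor fluorescence in the same wells, reagent added 23 hr into compound treatment and incubated 1 hr at 37C. The 3T3 Gli1-Luc reporter cells (2,000/well) received conditioned medium after compound and ran 24 hr.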

[8] = qHTS assay to identify small molecule agonists of the sonic hedgehog signaling (Shh) pathway (AID 1259368; calls by dose curve;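 note: NIH/3T3-derived 3T3Gli1-Luc cells carrying a stable Gli1-driven firefly luciferase reporter; series mostly up to about 92 µM; nearly all actives have a fitted effect of over 15% in size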)
Summary of the method: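 Cells of a mouse NIH/3T3 clone stably expressing luciferase under the Gli1 transcriptional response element are exposed to test chemicals for 24 hr at 37 C. Pathway activation is detected as a rise in luminescence.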

[9] = molecular target: Estrogen receptor (Homo sapiens) (UniProt P03372); assay: qHTS assay to identify small molecule antagonists of the estrogen receptor alpha (ER-alpha) signaling pathway using the BG1 cell line in the presence of 0.1 nM 17-beta-estradiol (AID 1259244); note: nearly all actives have a fitted effect of over 50% in size; note: potency is the fitted concentration of half-maximal effect
Summary of the method: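 Antagonist mode: compounds in DMSO are pinned onto VM7Luc4E2 reporter cells, 0.1 nM final 17beta-estradiol is added, and after 22 h at 37C luciferase luminescence is measured with ONE-Glo.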

[10] = qHTS assay to identify small molecule phospholipidosis (PLD) inducers (AID 1259344; active = well fitted curve in the direction sought with a large enough effect; an effect the other way counts as inactive or inconclusive)
Summary of the method: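 Phospholipid accumulation was scored by imaging: fixed, Hoechst-counterstained HepG2 cells stained with LipidTOX Red after 24 h compound exposure at 37 C. Read-outs were pit count and pit intensity per well or per cell, with amiodarone and DMSO controls.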

Chain of Estrogen receptor (Homo sapiens) (P03372 whole entry, looked up): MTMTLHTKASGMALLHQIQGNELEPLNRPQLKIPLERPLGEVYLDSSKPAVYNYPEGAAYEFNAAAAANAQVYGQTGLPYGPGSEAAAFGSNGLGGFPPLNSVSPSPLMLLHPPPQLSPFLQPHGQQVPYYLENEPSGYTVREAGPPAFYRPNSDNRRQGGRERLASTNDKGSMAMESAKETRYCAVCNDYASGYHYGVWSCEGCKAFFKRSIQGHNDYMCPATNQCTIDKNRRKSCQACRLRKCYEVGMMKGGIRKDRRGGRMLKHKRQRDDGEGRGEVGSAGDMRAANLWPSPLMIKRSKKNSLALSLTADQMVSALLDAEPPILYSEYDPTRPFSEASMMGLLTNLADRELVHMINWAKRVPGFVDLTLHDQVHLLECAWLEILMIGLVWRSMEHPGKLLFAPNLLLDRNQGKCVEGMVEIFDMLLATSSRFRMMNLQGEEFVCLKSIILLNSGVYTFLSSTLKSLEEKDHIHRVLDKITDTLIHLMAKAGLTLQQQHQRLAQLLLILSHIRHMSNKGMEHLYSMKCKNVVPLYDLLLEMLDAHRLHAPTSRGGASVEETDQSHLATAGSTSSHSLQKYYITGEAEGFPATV
Chain of Androgen receptor (Homo sapiens) (P10275 whole entry, looked up): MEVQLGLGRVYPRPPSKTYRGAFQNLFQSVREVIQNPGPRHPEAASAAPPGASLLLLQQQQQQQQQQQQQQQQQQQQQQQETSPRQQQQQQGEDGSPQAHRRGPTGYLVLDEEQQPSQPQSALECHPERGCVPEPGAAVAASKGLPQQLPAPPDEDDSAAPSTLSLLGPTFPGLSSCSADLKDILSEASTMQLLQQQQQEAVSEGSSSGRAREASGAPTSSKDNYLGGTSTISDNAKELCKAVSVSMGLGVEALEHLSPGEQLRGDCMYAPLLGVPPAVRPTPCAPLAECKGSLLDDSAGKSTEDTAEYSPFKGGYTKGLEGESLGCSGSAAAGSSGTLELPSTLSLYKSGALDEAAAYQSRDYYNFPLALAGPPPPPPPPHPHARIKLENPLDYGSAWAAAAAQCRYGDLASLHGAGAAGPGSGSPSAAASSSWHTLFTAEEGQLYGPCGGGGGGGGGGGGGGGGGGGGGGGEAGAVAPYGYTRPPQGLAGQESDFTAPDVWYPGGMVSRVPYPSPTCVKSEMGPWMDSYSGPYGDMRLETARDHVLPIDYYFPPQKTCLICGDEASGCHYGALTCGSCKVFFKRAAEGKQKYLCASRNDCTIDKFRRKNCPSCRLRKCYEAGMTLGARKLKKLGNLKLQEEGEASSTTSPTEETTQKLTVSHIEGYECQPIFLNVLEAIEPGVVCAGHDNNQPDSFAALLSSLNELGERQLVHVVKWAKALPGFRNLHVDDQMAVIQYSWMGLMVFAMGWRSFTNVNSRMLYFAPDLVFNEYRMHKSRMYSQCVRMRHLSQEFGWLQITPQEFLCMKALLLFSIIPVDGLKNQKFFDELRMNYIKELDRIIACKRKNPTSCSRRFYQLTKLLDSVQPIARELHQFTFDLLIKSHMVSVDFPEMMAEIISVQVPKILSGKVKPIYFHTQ

SMILES | Potency [1] | Potency [2] | Potency [3] | Potency [4] | Potency [5] | Potency [6] | Potency [7] | Potency [8] | Potency [9] | outcome [10] | PLD induction [10]
C=CCOC(C)=O | inactive | inactive | 26.9 µM (active) | inactive | inactive | inactive | inactive | inactive | – | – | –
Brc1ccccc1 | inactive | inactive | inactive | inactive | – | inactive | inactive | inactive | – | – | –
CC(=O)NC1CCSC1=O (stereo unspecified) | inactive | inactive | inactive | inactive | inactive | inactive | inactive | inactive | inactive | inactive | –
COc1cc(CC(C)N)cc2c1OCO2 (stereo unspecified) | inactive | inactive | – | inactive | inactive | inactive | inactive | inactive | inactive | inactive | –
O=[N+]([O-])c1cc(C(F)(F)F)cc([N+](=O)[O-])c1Cl | inactive | inactive | – | inactive | inactive | 30.8 µM (active) | 24.4 µM (active) | – | inactive | – | –
CCCCCCCCCC(=O)O[C@H]1CC[C@H]2[C@@H]3CCC4=CC(=O)CC[C@@H]4[C@H]3CC[C@]12C | inactive | inactive | – | inactive | inactive | inactive | inactive | inactive | inactive | inactive | –
OC(c1ccc(Cl)cc1)(c1ccc(Cl)cc1)c1cccnc1 | inactive | inactive | 27.3 µM (active) | inactive | inactive | inactive | inactive | inactive | inactive | – | –
CCOP(=S)(OCC)Oc1nc(Cl)c(Cl)cc1Cl | inactive | inactive | 27.4 µM (active) | inactive | 48.7 µM (active) and inactive | 43.4 µM (active) and inactive | 68.7 µM (active) and inactive | – | inactive | – | –
O=NN1CCCCCC1 | inactive | inactive | inactive | – | inactive | inactive | inactive | inactive | – | – | –
COCC(C)N(C(=O)CCl)c1c(C)csc1C (stereo unspecified) | inactive | inactive | – | – | inactive | inactive | – | inactive | inactive | inactive | –
c1ccc(C2CC2)c(OCC2=NCCN2)c1 | inactive | inactive | – | inactive | inactive | inactive | inactive | inactive | inactive | inactive | –
II | inactive | inactive | inactive | – | inactive | inactive | inactive | inactive | – | – | –
CN1C(=O)C(O)N=C(c2ccccc2)c2cc(Cl)ccc21 (stereo unspecified) | inactive | inactive | – | inactive | inactive | inactive | inactive | inactive | 56.4 µM (active) | inactive | –
Cc1ccc2ccccc2c1 | inactive | inactive | inactive | – | inactive | inactive | inactive | inactive | inactive | – | –
O=S1OC[C@@H]2[C@H](CO1)[C@]1(Cl)C(Cl)=C(Cl)[C@@]2(Cl)C1(Cl)Cl (stereo partly specified) | inactive | inactive | 48.6 µM (active) | inactive | – | inactive | inactive | inactive | – | – | –
CCOP(=O)(OCC)O/C(=C/Cl)c1ccc(Cl)cc1Cl | inactive | inactive | – | inactive | – | inactive | inactive | inactive | 54.5 µM (active) | inactive | –
CC[C@H]1C[C@H]2[C@@H]3CCC4=CC(=O)CC[C@@H]4[C@H]3CC[C@]2(C)[C@H]1O | inactive | inactive | – | inactive | inactive | inactive | inactive | inactive | inactive | – | 1.62% [at 7.66 µM] (inactive)
O=C(NC(=O)c1c(F)cccc1F)Nc1cc(Cl)c(Oc2ncc(C(F)(F)F)cc2Cl)c(Cl)c1 | inactive | inactive | 26.1 µM (active) | inactive | inactive | inactive | inactive | inactive | 29.3 µM (active) | – | –
Cn1sc(Cl)cc1=O | inactive | inactive | – | – | inactive | inactive | inactive | – | inactive | inactive | –
O=S1(=O)OC(c2cc(Br)c(O)c(Br)c2)(c2cc(Br)c(O)c(Br)c2)c2ccccc21 | 14.1 µM (active) | 22.3 µM (active) | 5.6 µM (active) | 3.97 µM (active) | – | 14.1 µM (active) | 15.8 µM (active) | inactive | 17.7 µM (active) | – | –
ClCc1cccc(Cl)c1 | inactive | inactive | inactive | inactive | inactive | inactive | inactive | inactive | inactive | – | –
Cc1ccccc1C(=O)Nc1cccc(OC(C)C)c1 | inactive | inactive | inactive | inactive | inactive | inactive | inactive | inactive | inactive | – | –
CCO[C@H]1O[C@@H]2OC3(C)CC[C@H]4[C@H](C)CC[C@@H]([C@H]1C)[C@@]24OO3 | inactive | inactive | 10.6 µM (active) | inactive | inactive | inactive | inactive | inactive | – | – | –
Cc1cc(=O)[nH]o1 | inactive | inactive | inactive | inactive | – | inactive | inactive | inactive | – | – | –
CC1Sc2c(C(=O)O)c(=O)c3cc(F)c(N4CCNCC4)cc3n21 (stereo unspecified) | inactive | inactive | inactive | inactive | inactive | inactive | inactive | inactive | – | – | –
CCCCCCCCCCOC(=O)c1ccccc1C(=O)OCCCCCCCCCC | inactive | inactive | inactive | inactive | inactive | inactive | inactive | – | inactive | – | –
